Compound activity deposited in PubChem BioAssay by several laboratories.
CYP2C19 activ: activators of human cytochrome P450 2C19; P33261; recombinant CYP2C19, luciferin-H EGE luminescence; stronger effect = higher value; 0 = fully inhibited enzyme, 1 = untreated enzyme; activation factor at 5 µM; 96,000 tested, under 10 active;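 active = activation factor of at least 2 at 5 µM in the primary screen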
Target sequence (P33261 whole entry, looked up): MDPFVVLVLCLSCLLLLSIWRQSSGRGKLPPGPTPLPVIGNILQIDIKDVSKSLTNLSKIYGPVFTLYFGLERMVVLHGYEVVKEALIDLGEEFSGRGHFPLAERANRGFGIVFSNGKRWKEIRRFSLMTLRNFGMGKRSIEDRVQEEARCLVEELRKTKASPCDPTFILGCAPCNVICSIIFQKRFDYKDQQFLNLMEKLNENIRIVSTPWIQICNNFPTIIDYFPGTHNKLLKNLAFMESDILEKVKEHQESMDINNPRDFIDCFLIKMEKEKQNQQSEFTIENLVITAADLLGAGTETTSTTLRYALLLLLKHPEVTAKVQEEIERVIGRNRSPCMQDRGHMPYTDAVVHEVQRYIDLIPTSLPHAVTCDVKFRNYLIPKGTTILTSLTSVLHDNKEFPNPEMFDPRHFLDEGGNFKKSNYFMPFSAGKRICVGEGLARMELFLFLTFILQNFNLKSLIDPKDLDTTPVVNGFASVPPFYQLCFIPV
EphB4 antag: antagonists of human EphB4-ephrin-B2 interaction; P54760; EphB4 LBD / TNYL-RAW-Alexa532 peptide, fluorescence polarization; inhibition, % at 7 µM; 97,000 tested, 0.15% active;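 active = inhibition above the screen-wide mean inhibition plus 3 SD, cut at about 15% in these data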
CYP2C19 inhib: human CYP2C19 inhibition; inhibition, % at 5 µM; P33261; 96,000 tested, 21% active; AID 778; CYP2C19 Supersomes, luciferin-H EGE luminescence, 30 min;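 active = CYP2C19 inhibition above a set limit at 5 µM in the primary screen, cut at about 50% in these data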
CYP2C9 inhib: inhibitors of human CYP2C9. P11712. CYP2C9 Supersomes, luciferin-H conversion, luminescence. inhibition, % at 5 µM. 96,000 tested, 20% active;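 active = blocking of liver enzyme CYP2C9 beyond about 50% at 5 µM, limit read from the data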
CYP2C9 act: CYP2C9 (human) activation; P11712; recombinant CYP2C9, luciferin-H conversion, luminescence; stronger effect = higher value; factor 1 = untreated enzyme, 0 = blocked; activation factor at 5 µM; 96,000 tested, 1.4% active; AID 1024;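 active = activation factor of 2 or more for CYP2C9 at a 5 µM dose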
Large screens that a line does not name were inactive. Sampled rows, rich in hits. Any-hit rate of the full collection: about 27%.

O=C(CN1CCCC1=O)NC1(C(F)(F)F)NC(=O)N(Cc2ccccc2)C1=O (stereo not given)	none
CCOc1ccc(C2C(C#N)=C(N)Oc3cc(C)n(CCN4CCOCC4)c(=O)c32)cc1OCC (stereo not given)	none (no result: EphB4 antag)
Cc1ccc2cc(C#N)c(NCCNC(=O)C3CC3)nc2c1C	CYP2C9 inhib 64.3
CCOc1ncccc1C(=O)OCC(=O)c1c(N)n(C)c(=O)n(C)c1=O	none (no result: EphB4 antag)
CC(C)Cc1nc(N2CCCCC2)c(C#N)c2c1CCC2	none
Cc1cccc(Nc2nc(-c3ccccn3)cs2)n1	CYP2C19 inhib 58, CYP2C9 inhib 52
O=C(CSc1nnc(-c2ccc(O)cc2)n1Cc1ccco1)N1CCc2ccccc2C1	CYP2C19 inhib 62, CYP2C9 inhib 50
CCOC(=O)C1=C(CSc2nc(CC)c(C)cc2C#N)OC(N)=C(C#N)C1c1ccccc1 (stereo not given)	CYP2C9 inhib 68
COC(=O)c1cc(-c2ccc(Br)cc2)on1	none
CCCCCCNc1c(C(=O)OCC)c(=O)[nH]c2ccccc12	none (no result: EphB4 antag)
Cc1c(C(=O)OCC(=O)c2ccc3c(c2)OCCO3)oc2ccccc12	none
O=C(C1Cc2ccccc2O1)N1CCCCC1 (stereo not given)	none
CCC12CCCN3CCC4(C(=C(C(=O)OC)C1)Nc1ccccc14)C32 (stereo not given)	CYP2C19 inhib 63, CYP2C9 inhib 58
COc1cc2ncnc(NCc3ccc(C)cc3)c2cc1OC	CYP2C19 inhib 63
COc1cc(-n2c(=O)c3ccccc3n(Cc3ccccc3)c2=O)cc(OC)c1OC	CYP2C19 inhib 62.5
COc1ccc2c(c1)CCc1c(C(=O)NCCN3CCOCC3)noc1-2	none (no result: EphB4 antag)
Cc1nc2cc(C(=O)OCC(=O)NC3CCS(=O)(=O)C3)ccc2n1-c1ccccc1 (stereo not given)	none
N#Cc1c(NCCN)nc(NCc2ccccc2)c2c1CCN(Cc1ccccc1)C2	CYP2C19 inhib 87.6, CYP2C9 inhib 95.2
CN1C(=O)CC(N2CCN(Cc3ccc(Cl)cc3)CC2)C1=O (stereo not given)	none
O=C(COc1ccc(-n2cnnn2)cc1)N1CCN(c2ccc(F)cc2)CC1	none
CCCNc1nc(N)nc(-c2cc(Cl)ccc2OC)n1	CYP2C19 inhib 74.1
CC(Oc1cccc(Cl)c1)C(=O)Nc1cc(=O)n(C)c(=O)n1C (stereo not given)	none
CCOCN(C(=O)Cn1c(COC)nc2ccccc21)c1c(C)cccc1CC	none
CCc1nnc(NC(=O)CSc2nnc(-c3ccoc3C)n2CC(C)C)s1	CYP2C19 inhib 88, CYP2C9 inhib 88 (no result: EphB4 antag)
CN(C)/C=N/c1cnc(C(=O)c2ccc(Cl)cc2)n1C	CYP2C19 inhib 60
CCn1c(CCNC(=O)c2ccc(F)cc2)nc2ccccc21	CYP2C19 inhib 95.0, CYP2C9 act 3.3
Cc1cc(NS(=O)(=O)c2ccccc2)c(C)c(Cl)c1O	CYP2C19 inhib 99, CYP2C9 act 2.8 (no result: EphB4 antag)
COc1ccccc1OCC(=O)Nc1cccc(-c2nc3ccccc3o2)c1	none
O=C(CCCCCn1c(=O)[nH]c2ccsc2c1=O)NCc1ccc2c(c1)OCO2	CYP2C9 inhib 62.6
Cn1c(=O)[nH]c(=O)c2c1nc(Br)n2CC(O)COCc1ccccc1 (stereo not given)	none
CCOC(=O)c1sc(=S)n(C)c1C	none
Cc1cc(C)cc(Oc2ccccc2C=O)c1	none
COc1cccc(N(C(=O)CNC(=O)c2ccco2)C(C(=O)NC2CCCC2)c2ccncc2)c1 (stereo not given)	CYP2C19 inhib 57
CCOC(=O)/C(C#N)=C\C=C1C=CN(C)C=C1	none
O=C(CSc1ccc2nnc(-c3ccc(Cl)cc3)n2n1)N1CCc2ccccc21	CYP2C9 inhib 85
COC(=O)c1c(NC(=O)C2c3ccccc3Oc3ccccc32)sc(C)c1C	none
C=C(C)Cn1c(SCC)nc2ccccc2c1=O	CYP2C19 inhib 88
CN(C)CCOC(=O)C1(c2ccccc2)CCCC1	none
Cc1cccc(-c2noc(CCC(=O)NCC3CCCO3)n2)c1 (stereo not given)	CYP2C19 inhib 60
COC(=O)c1ccc(CC(=O)c2c(C)cc(O)cc2O)o1	CYP2C19 inhib 93.3, CYP2C9 inhib 60.5
COC(=O)c1ccccc1OC(=O)c1ccc(Br)o1	CYP2C19 inhib 75.5
CCn1c(SCc2c(F)cccc2Cl)nnc1-c1ccco1	CYP2C19 inhib 60.7
Cc1c(S(=O)(=O)N2CCOCC2)c(=O)n(C)c(=O)n1C	none
O=C(CSc1ncnc2c1oc1ccccc12)N1CCN(c2ccccc2)CC1	none (no result: CYP2C19 activ, CYP2C19 inhib, CYP2C9 inhib, CYP2C9 act)
